Holding throughout (assay): yeast three-hybrid, YBZ-1, SC-Leu-His + 0.5 mM 3-AT, 4 days
Common to all, as to conditions: tags: N-Gal4 AD-HA kept; label: inside an RPR1-promoter hybrid RNA with tandem MS2 sites; ssRNA

The target in one assay is PUM1 PUF domain R3-GRS (Homo sapiens, UniProt Q14671 828-1176, C935G;Q939S). In short, it runs like this:
(§1)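 Sequencing with Illumina followed PCR amplification of the repeat regions from transformants grown four days on SC-Leu (input) or SC-Leu-His + 0.5 mM 3-AT (selection). The transformants were strain YBZ-1 with a LexA–MS2 coat fusion and a HIS3 reporter, carrying Pumilio-1 PUF domain libraries and matching RNA elements. The interaction score is the log change in variant frequency from input to selection, computed in log2 with a pseudocount of 1 for absent variants.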

The next assay has as its target PUM1 PUF domain R3-HRS (Homo sapiens, UniProt Q14671 828-1176, C935H;Q939S). Put shortly: as §1
The target in a further assay is PUM1 PUF domain R3-VCK (Homo sapiens, UniProt Q14671 828-1176, C935V;R936C;Q939K). In short, it runs like this: as §1
For a further assay, the target named is PUM1 PUF domain R2-IFA (Homo sapiens, UniProt Q14671 828-1176, N899I;Y900F;Q903A). Put shortly:
as §1

The next assay deals with PUM1 PUF domain R4-FNQ (Homo sapiens, UniProt Q14671 828-1176, N971F;H972N). In short, it runs like this:
as §1

The next assay concerns the target PUM1 PUF domain R5-ERA (Homo sapiens, UniProt Q14671 828-1176, C1007E;Q1011A). In short, it runs like this:
as §1

The target of a further assay is PUM1 PUF domain R5-DWE (Homo sapiens, UniProt Q14671 828-1176, C1007D;R1008W;Q1011E). Put shortly:
as §1

For another assay, the target named is PUM1 PUF domain R4-PYA (Homo sapiens, UniProt Q14671 828-1176, N971P;H972Y;Q975A). Put shortly: as §1
The target of another assay is PUM1 PUF domain R4-PWR (Homo sapiens, UniProt Q14671 828-1176, N971P;H972W;Q975R). Put shortly: as §1
For another assay, the target named is T1, PUM1 PUF domain R6-FRQ (Homo sapiens, UniProt Q14671 828-1176, N1043F;Y1044R).
T1 sequence: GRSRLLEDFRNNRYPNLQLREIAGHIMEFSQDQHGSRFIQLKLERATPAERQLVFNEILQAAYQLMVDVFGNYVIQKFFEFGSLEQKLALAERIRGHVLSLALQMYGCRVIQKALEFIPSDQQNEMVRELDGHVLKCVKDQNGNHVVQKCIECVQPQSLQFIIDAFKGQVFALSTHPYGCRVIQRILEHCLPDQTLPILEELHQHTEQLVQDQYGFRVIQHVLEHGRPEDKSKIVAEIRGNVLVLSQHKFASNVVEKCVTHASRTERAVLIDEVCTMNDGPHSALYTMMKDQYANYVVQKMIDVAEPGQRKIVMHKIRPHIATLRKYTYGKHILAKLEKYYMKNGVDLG
In short, it runs like this:
as §1

The target in the next assay is PUM1 PUF domain R5-MYW (Homo sapiens, UniProt Q14671 828-1176, C1007M;R1008Y;Q1011W). In short, it runs like this:
as §1

Another assay deals with PUM1 PUF domain R1-RSN (Homo sapiens, UniProt Q14671 828-1176, S863R;R864S;Q867N). Put shortly: as §1
The target of the next assay is PUM1 PUF domain R7-KHG (Homo sapiens, UniProt Q14671 828-1176, S1079K;N1080H;E1083G). Put shortly:
as §1

The next assay deals with PUM1 PUF domain R7-RRD (Homo sapiens, UniProt Q14671 828-1176, S1079R;N1080R;E1083D). In short, it runs like this:
as §1

9 sequences from article PMC8384837, “Expanding the binding specificity for RNA recognition by a PUF domain” can be followed below.

As for “GGCUAGAACUAGUGGAUCCCCCGGCGCCCGGCGGCUCGAGCCCGGGUAAGUGUAAGUAGUCUGCAUGCCGCCGGGCGCCAUGCCUGCAGGUCGACUCUAGAAAACAUG”, the binding signal in the assay with PUM1 PUF domain R3-GRS was 1.73 log2 enrichment (interaction score); in the assay with PUM1 PUF domain R3-HRS, 2.22 log2 enrichment (interaction score); with PUM1 PUF domain R3-VCK, 1.58 log2 enrichment (interaction score).
Regarding “GGCUAGAACUAGUGGAUCCCCCGGCGCCCGGCGGCUCGAGCCCGGGUAAGUGUAAAAAGUCUGCAUGCCGCCGGGCGCCAUGCCUGCAGGUCGACUCUAGAAAACAUG”, the binding signal with PUM1 PUF domain R2-IFA was 4.76 log2 enrichment (interaction score).
As for “GGCUAGAACUAGUGGAUCCCCCGGCGCCCGGCGGCUCGAGCCCGGGUAAGUGUAUAUAGUCUGCAUGCCGCCGGGCGCCAUGCCUGCAGGUCGACUCUAGAAAACAUG”, the binding signal with PUM1 PUF domain R4-FNQ was 4.16 log2 enrichment (interaction score).
In the case of “GGCUAGAACUAGUGGAUCCCCCGGCGCCCGGCGGCUCGAGCCCGGGUAAGUGUAAAUAGUCUGCAUGCCGCCGGGCGCCAUGCCUGCAGGUCGACUCUAGAAAACAUG”, the binding signal is 3.08 log2 enrichment (interaction score) with PUM1 PUF domain R5-ERA; 3.79 log2 enrichment (interaction score) in the assay with PUM1 PUF domain R5-DWE; 2.84 log2 enrichment (interaction score) with PUM1 PUF domain R3-GRS; 4.99 log2 enrichment (interaction score) with PUM1 PUF domain R4-PYA; 1.17 log2 enrichment (interaction score) with PUM1 PUF domain R4-PWR; 2.83 log2 enrichment (interaction score) in the assay with PUM1 PUF domain R6-FRQ.
As for “GGCUAGAACUAGUGGAUCCCCCGGCGCCCGGCGGCUCGAGCCCGGGUAAGUGUACAUAGUCUGCAUGCCGCCGGGCGCCAUGCCUGCAGGUCGACUCUAGAAAACAUG”, the binding signal with PUM1 PUF domain R4-PYA was 5.06 log2 enrichment (interaction score); with PUM1 PUF domain R4-PWR, 5.54 log2 enrichment (interaction score).
With “GGCUAGAACUAGUGGAUCCCCCGGCGCCCGGCGGCUCGAGCCCGGGUAAGUGUUAAUAGUCUGCAUGCCGCCGGGCGCCAUGCCUGCAGGUCGACUCUAGAAAACAUG”, the binding signal is 1.72 log2 enrichment (interaction score) with PUM1 PUF domain R5-ERA and 3.48 log2 enrichment (interaction score) with PUM1 PUF domain R5-MYW.
On to “GGCUAGAACUAGUGGAUCCCCCGGCGCCCGGCGGCUCGAGCCCGGGUAAGUGUAAAUUGUCUGCAUGCCGCCGGGCGCCAUGCCUGCAGGUCGACUCUAGAAAACAUG”, for which, in the assay with PUM1 PUF domain R1-RSN, the binding signal was 4.41 log2 enrichment (interaction score).
“GGCUAGAACUAGUGGAUCCCCCGGCGCCCGGCGGCUCGAGCCCGGGUAAGUAUAAAUAGUCUGCAUGCCGCCGGGCGCCAUGCCUGCAGGUCGACUCUAGAAAACAUG”: the binding signal with PUM1 PUF domain R7-KHG is 2.59 log2 enrichment (interaction score).
Turning to “GGCUAGAACUAGUGGAUCCCCCGGCGCCCGGCGGCUCGAGCCCGGGUAAGUUUAAAUAGUCUGCAUGCCGCCGGGCGCCAUGCCUGCAGGUCGACUCUAGAAAACAUG”, the binding signal with PUM1 PUF domain R7-RRD is 4.81 log2 enrichment (interaction score).
